These results are taken from the supplement of paper PMC7366291.

Structures can show the parent of a compound that is named as a salt. ± gives the standard deviation or the standard deviation of the averaged measurements.

Common to all, as to settings: 25 µM; exposure: 24-48 hpf
Test [1] concerns Danio rerio Tg(wt1b:EGFP) embryo, pronephros. Description: glomerular separation, fold change vs DMSO control; higher = glomeruli further apart (abnormal). The procedure, abridged:
(§1)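 Dechorionated Tg(wt1b:EGFP) zebrafish embryos were exposed to 25 μM compound in 0.5% DMSO, HEPES-buffered E3 with 0.003% PTU, from 24 to 48 hpf at 28.5°C. Pronephroi were imaged dorsally in agarose-filled 96-well plates (470 nm, 10 z-slices). On maximum projections, 16 reference points were set manually in Fiji and a macro computed distances and angles. Values more than 2 SD from the feature mean were excluded. Each feature is a fold change relative to the mean of same-day DMSO controls.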

The test system is the same in test [2]. Description: glomerular width (mean of left and right), fold change vs DMSO control; higher = wider glomerulus. The procedure, abridged:
as §1

Test [3] has the same test system. The test can be described thus: fraction of imaged embryos annotated as normal kidney; higher = less nephrotoxic; extreme values may be limits of the assay. The procedure, abridged: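 The read-out is the proportion of embryos in each treatment manually annotated as normal-kidney. Exposure ran from 24 to 48 hpf at 28.5°C in 12-well plates, using dechorionated Tg(wt1b:EGFP) zebrafish embryos in 5 mM HEPES-buffered E3 with 0.003% PTU, 0.5% DMSO and 25 μM compound. For imaging, larvae were anaesthetised with tricaine, positioned dorsally in agarose-filled 96-well plates and captured by widefield fluorescence (470 nm, 10 z-slices), with scoring done on maximum projections.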

Test [4] has the same test system. Description: pronephric angle neck segment to proximal convoluted tubule (mean of left and right), fold change vs DMSO control; higher = larger pronephric angle. The procedure, abridged:
as §1

`CC(=O)O[C@H]1C[C@@H]2CC[C@@H]3[C@H](CC[C@@]4(C)[C@H]3C[C@H]([N+]3(C)CCCCC3)[C@@H]4OC(C)=O)[C@@]2(C)C[C@@H]1N1CCCCC1` [Vecuronium bromide] registered a glomerular separation in test [1] of 1.01 ± 0.35. The molecule further returned a glomerular width in test [2] of 0.967 ± 0.024. The “fraction of imaged embryos annotated as normal kidney” value (“fraction of imaged embryos annotated” below) in test [3] stood at 1. Also, the “pronephric angle neck segment” value in test [4] was determined as 1.03 ± 0.028.

Regarding `NCC[C@H](O)C(=O)N[C@@H]1C[C@H](N)[C@@H](O[C@H]2O[C@H](CN)[C@@H](O)[C@H](O)[C@H]2O)[C@H](O)[C@H]1O[C@H]1O[C@H](CO)[C@@H](O)[C@H](N)[C@H]1O` [Amikacin hydrate], in test [1], the glomerular separation is 1.13 ± 0.48. The same molecule registered a glomerular width in test [2] of 1.02 ± 0.028. Besides, in test [3], the “fraction of imaged embryos annotated” value was found to be 0.667. The “pronephric angle neck segment” value in test [4] worked out at 1.04 ± 0.02.

The molecule `Oc1ncnc2[nH]ncc12` [Allopurinol] displayed a glomerular separation in test [1] of 0.837 ± 0.22. In test [2], the glomerular width was 0.984 ± 0.018. In addition, the “fraction of imaged embryos annotated” value in test [3] stood at 0.75. For the same molecule, the “pronephric angle neck segment” value in test [4] amounted to 0.9723 ± 0.0072.

Consider `C#CCN(C)CCCOc1ccc(Cl)cc1Cl` [Clorgyline hydrochloride], for which, in test [1], the glomerular separation is 0.959 ± 0.32. Moreover, in test [2], the glomerular width is 1.05 ± 0.029. Moreover, the “fraction of imaged embryos annotated” value in test [3] was determined as 1. The “pronephric angle neck segment” value in test [4] was found to be 0.984 ± 0.047.

The molecule `CC(CN(C)C)C(C)(O)Cc1ccc(Cl)cc1` (stereo unspecified) [Clobutinol hydrochloride] showed a glomerular separation in test [1] of 1.4 ± 0.46. The molecule further came in with a glomerular width in test [2] of 0.945 ± 0.026. Also, in test [3], the “fraction of imaged embryos annotated” value amounted to 0.75. In test [4], the “pronephric angle neck segment” value was 0.979 ± 0.034.

Turning to `CCOC(=O)[C@@](C)(N)Cc1ccc(O)c(O)c1` [Methyldopate hydrochloride], in test [1], the glomerular separation worked out at 1.28 ± 0.62. For the same molecule, the glomerular width in test [2] came to 0.9116 ± 0.0027. Further, the “fraction of imaged embryos annotated” value in test [3] was 0.667. Besides, the “pronephric angle neck segment” value in test [4] turned out to be 1.014 ± 0.0011.

`CC[C@H](C)C(=O)O[C@H]1C[C@@H](C)C=C2C=C[C@H](C)[C@H](CC[C@@H]3C[C@@H](O)CC(=O)O3)[C@H]21` [Lovastatin]: the glomerular separation in test [1] came out at 5.64 ± 2.1. Also, the glomerular width in test [2] turned out to be 0.622 ± 0.012. For the same molecule, the “fraction of imaged embryos annotated” value in test [3] is 0. In test [4], the “pronephric angle neck segment” value came out at 1.54 ± 0.057.

Turning to `CC(C(=O)O)c1ccc(C(=O)c2cccs2)cc1` (stereo unspecified) [Suprofen], in test [1], the glomerular separation was 1.78 ± 0.63. The glomerular width in test [2] is 1.02 ± 0.14. Besides, the “fraction of imaged embryos annotated” value in test [3] amounted to 0.75. Further, in test [4], the “pronephric angle neck segment” value was 1.03 ± 0.081.

Take `CC(CNC1CCCCC1)OC(=O)c1ccccc1` (stereo unspecified) [Hexylcaine hydrochloride]: the glomerular separation in test [1] turned out to be 0.859 ± 0.46. The glomerular width in test [2] was 0.937 ± 0.014. For the same molecule, the “fraction of imaged embryos annotated” value in test [3] was 0.857. Besides, the “pronephric angle neck segment” value in test [4] was determined as 1.09 ± 0.14.

`CCCCOc1cc(C(=O)OCCN(CC)CC)ccc1N` [Benoxinate hydrochloride]: the glomerular separation in test [1] worked out at 0.798 ± 0.38. In test [2], this molecule yielded a glomerular width of 1.07 ± 0.018. Also, the “fraction of imaged embryos annotated” value in test [3] stood at 0.833. Besides, the “pronephric angle neck segment” value in test [4] came to 0.9693 ± 0.0068.

Consider `COC(=O)Nc1nc2cc(C(=O)c3ccccc3)ccc2[nH]1` [Mebendazole], for which the glomerular separation in test [1] was determined as 4.75 ± 1.7. The molecule also yielded a glomerular width in test [2] of 0.552 ± 0.014. Also, in test [3], the “fraction of imaged embryos annotated” value came to 0. Besides, the “pronephric angle neck segment” value in test [4] stood at 1.91 ± 0.057.

In turn, `CCCCOc1ccc(OCCCN2CCOCC2)cc1` [Pramoxine hydrochloride] registered a glomerular separation in test [1] of 0.962 ± 0.26. In test [2], the glomerular width was 0.951 ± 0.025. Moreover, the “fraction of imaged embryos annotated” value in test [3] came out at 0.917. In addition, in test [4], the “pronephric angle neck segment” value was determined as 0.993 ± 0.033.

Consider `C=CC1=C(C(=O)O)N2C(=O)[C@@H](NC(=O)/C(=N\O)c3csc(N)n3)[C@H]2SC1` [Cefdinir], for which, in test [1], the glomerular separation is 0.772 ± 0.34. In test [2], this molecule yielded a glomerular width of 1.04 ± 0.029. Moreover, the “fraction of imaged embryos annotated” value in test [3] turned out to be 1. In addition, the “pronephric angle neck segment” value in test [4] was found to be 1.003 ± 0.0083.

`NC(=O)NC1NC(=O)NC1=O` (stereo unspecified) [Allantoin]: the glomerular separation in test [1] is 0.881 ± 0.25. Also, the glomerular width in test [2] is 0.9104 ± 0.001. In addition, the “fraction of imaged embryos annotated” value in test [3] amounted to 0.917. Further, the “pronephric angle neck segment” value in test [4] stood at 0.981 ± 0.024.

Consider `O=P(O)(O)C(O)(Cc1cccnc1)P(=O)(O)O` [Risedronic acid monohydrate], for which the glomerular separation in test [1] was found to be 0.755 ± 0.35. This molecule had a glomerular width in test [2] of 1.04 ± 0.032. The “fraction of imaged embryos annotated” value in test [3] stood at 0.833. For the same molecule, the “pronephric angle neck segment” value in test [4] turned out to be 0.975 ± 0.027.

Turning to `CC1CCc2cc(F)cc3c(=O)c(C(=O)O)cn1c23` (stereo unspecified) [Flumequine], the glomerular separation in test [1] was determined as 2.57 ± 1.2. The molecule also gave a glomerular width in test [2] of 1.05 ± 0.023. The “fraction of imaged embryos annotated” value in test [3] stood at 0.583. Moreover, in test [4], the “pronephric angle neck segment” value came to 1.15 ± 0.046.

Molecule `CC(=O)[C@@]1(O)CC[C@H]2[C@@H]3C[C@H](C)C4=CC(=O)C=C[C@]4(C)[C@@]3(F)[C@@H](O)C[C@@]21C` [Fluorometholone] displayed a glomerular separation in test [1] of 1.11 ± 0.27. The glomerular width in test [2] is 1.174 ± 0.0086. In test [3], the “fraction of imaged embryos annotated” value turned out to be 0.417. In test [4], the “pronephric angle neck segment” value was determined as 0.997 ± 0.035.

With `N[C@@H](C(=O)N[C@@H]1C(=O)N2C(C(=O)O)=C(Cl)CC[C@H]12)c1ccccc1` [Loracarbef], the glomerular separation in test [1] is 1.06 ± 0.25. In addition, the glomerular width in test [2] is 1.08 ± 0.011. The “fraction of imaged embryos annotated” value in test [3] is 0.917. The “pronephric angle neck segment” value in test [4] worked out at 0.999 ± 0.025.

Molecule `COC(=O)Nc1nc2cc(C(=O)c3cccs3)ccc2[nH]1` [Nocodazole] yielded a glomerular separation in test [1] of 1.86 ± 0.67. Moreover, the glomerular width in test [2] amounted to 0.523 ± 0.024. Moreover, the “fraction of imaged embryos annotated” value in test [3] was determined as 0. For the same molecule, in test [4], the “pronephric angle neck segment” value is 1.87 ± 0.13.

As for `CCOc1nc2cccc(C(=O)O)c2n1Cc1ccc(-c2ccccc2-c2nnn[nH]2)cc1` [Candesartan], the glomerular separation in test [1] came out at 0.996 ± 0.37. The glomerular width in test [2] stood at 1.03 ± 0.023. In addition, in test [3], the “fraction of imaged embryos annotated” value is 0.917. In addition, the “pronephric angle neck segment” value in test [4] stood at 1.01 ± 0.019.

Consider `CN(C)CCn1nnnc1SCC1=C(C(=O)O)N2C(=O)[C@@H](NC(=O)Cc3csc(N)n3)[C@H]2SC1` [Cefotiam hydrochloride], for which the glomerular separation in test [1] stood at 1.46 ± 0.87. The molecule further had a glomerular width in test [2] of 0.929 ± 0.014. Also, the “fraction of imaged embryos annotated” value in test [3] was 0.917. Further, the “pronephric angle neck segment” value in test [4] is 1.08 ± 0.14.

As to `CC(C(=O)O)c1ccc2c(c1)Cc1cccnc1O2` (stereo unspecified) [Pranoprofen], the glomerular separation in test [1] stood at 0.724 ± 0.18. Besides, in test [2], the glomerular width stood at 0.956 ± 0.035. Moreover, the “fraction of imaged embryos annotated” value in test [3] came to 0.583. The “pronephric angle neck segment” value in test [4] came to 1.049 ± 0.01.

Molecule `COc1cc2nc(N3CCN(C(=O)C4CCCO4)CC3)nc(N)c2cc1OC` (stereo unspecified) [Terazosin hydrochloride] yielded a glomerular separation in test [1] of 0.764 ± 0.26. The same molecule returned a glomerular width in test [2] of 1.04 ± 0.027. For the same molecule, the “fraction of imaged embryos annotated” value in test [3] amounted to 0.833. For the same molecule, the “pronephric angle neck segment” value in test [4] is 0.9878 ± 0.0069.

In test [1], `N#Cc1ccc(C(c2ccc(C#N)cc2)n2cncn2)cc1` [Letrozole] returned a glomerular separation of 1.1 ± 0.4. Also, the glomerular width in test [2] was 1.023 ± 0.0059. For the same molecule, in test [3], the “fraction of imaged embryos annotated” value worked out at 0.917. Further, the “pronephric angle neck segment” value in test [4] stood at 0.938 ± 0.014.

As for `Clc1ccc(COC(Cn2ccnc2)c2ccc(Cl)cc2Cl)c(Cl)c1` (stereo unspecified) [Miconazole], in test [1], the glomerular separation amounted to 3.42 ± 1.6. The molecule also had a glomerular width in test [2] of 0.865 ± 0.069. Also, the “fraction of imaged embryos annotated” value in test [3] is 0.0909. Further, the “pronephric angle neck segment” value in test [4] is 1.481 ± 0.012.

For `CC(=O)Oc1cccc2c1C(=O)c1c(OC(C)=O)cc(C(=O)O)cc1C2=O` [Diacerein], the glomerular separation in test [1] is 0.691 ± 0.2. For the same molecule, in test [2], the glomerular width is 1.1 ± 0.046. The “fraction of imaged embryos annotated” value in test [3] stood at 0.833. In addition, the “pronephric angle neck segment” value in test [4] came to 1.02 ± 0.021.

In test [1], `C[C@H](N)[C@H](O)c1cccc(O)c1` [Metaraminol bitartrate] came in with a glomerular separation of 0.797 ± 0.44. The same molecule had a glomerular width in test [2] of 0.961 ± 0.083. Further, in test [3], the “fraction of imaged embryos annotated” value stood at 0.667. For the same molecule, the “pronephric angle neck segment” value in test [4] was 0.771 ± 0.017.

In turn, `COc1ccc(Cl)cc1C(=O)NCCc1ccc(S(=O)(=O)NC(=O)NC2CCCCC2)cc1` [Glibenclamide] gave a glomerular separation in test [1] of 0.804 ± 0.39. This molecule came in with a glomerular width in test [2] of 1.05 ± 0.023. Moreover, the “fraction of imaged embryos annotated” value in test [3] is 0.818. In addition, the “pronephric angle neck segment” value in test [4] amounted to 0.999 ± 0.047.

Regarding `CCN(CC)CCOCCOC(=O)C1(c2ccccc2)CCCC1` [Carbetapentane citrate], in test [1], the glomerular separation is 0.953 ± 0.34. In test [2], this molecule gave a glomerular width of 0.949 ± 0.062. Besides, in test [3], the “fraction of imaged embryos annotated” value turned out to be 0.75. Moreover, the “pronephric angle neck segment” value in test [4] turned out to be 1.06 ± 0.11.
